The results in this text go back to PubChem BioAssay AID1259336 (Sattelle Laboratory, UCL Respiratory, Division of Medicine, …, 2017).

Unmarked numbers belong to inactive results. Active and inactive are the calls of the source. No stated cut-off is given here; in the data, active means log2 fold change growth below about -1.8; inactive means the rest.

The nature of this assay: anthelmintic activity against nematode growth – whole organism, log2 fold change (AID 1259336).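 Further: growth scored by imaging after five days at 20 °C.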 Particulars: C. elegans growth, anthelmintic screen; stronger effect = lower value.
In the case of `OCCc1ccc(Nc2nccc(-c3nnc4ccccn34)n2)cc1`, the log2 fold change growth is -0.0214.
Then `c1ccc2c(c1)CN(CC1CC1)CC1(CCN(Cc3c[nH]c4cnccc34)CC1)O2`, with 0.264; and `CC(=O)NC[C@H]1CN(c2ccc(N3CCSCC3)c(F)c2)C(=O)O1`, with 0.00512.
For `COC(=O)Nc1nc2ccc(C(=O)c3ccccc3)cc2[nH]1`, the log2 fold change growth is -6.04 (active).
As for `O=C(Nc1cccc(-c2ccc(NCCCN3CCCC3)nc2)c1)c1ccccc1`, the figure is 0.467; as for `O=C(Nc1cccc(Cl)c1)c1cnc(N2CCN(c3ccncc3)CC2)c(Cl)c1`, -0.57; as for `COc1cc(N[C@@H](C)CCCN)c2ncccc2c1`, -0.0147.
Then `FC(F)(F)c1nnc2ccc(Cl)nn12`, with -0.128; and `CNC(=O)c1nn(C)c2c1C(C)(C)Cc1cnc(Nc3ccc(N4CCN(C)CC4)cc3)nc1-2`, with 0.103.
As for `Cc1cc(Cl)ccc1NC(=O)CCc1ccc(S(=O)(=O)NCC(C)C)cc1`, the figure is -0.221; as for `Cc1[nH]c2cc(F)cc(F)c2c(=O)c1-c1ccc(Oc2ccc(OC(F)(F)F)cc2)cc1`, -0.247.
Consider `O=C(NCc1cc(Cl)cc(Cl)c1)c1c(C(F)(F)F)nc2ccccn12`, for which the log2 fold change growth was -0.11.
Regarding `Cc1ccc2nc(C)c(-c3ccn(Cc4ccccc4)n3)n2c1`, the log2 fold change growth is 0.192.
Consider `Cn1c(=O)c2c(S(C)(=O)=O)snc2n(C)c1=O`, for which the log2 fold change growth is 0.155.
Then `COc1ccc([C@@H]2CC(c3cccs3)=NN2C(=O)c2ccco2)cc1OC`, with -0.296; and `COc1cc(Br)cc2cc(C(=O)Nc3cccc(C(F)(F)F)c3)c(=O)oc12`, with 0.421; and `CN1CCC(NCc2cccc(-c3ccc(S(=O)(=O)NCc4ccccc4)cc3)c2)CC1`, with 0.364.
As for `CCCn1c(NC(=O)c2ccc3ccccc3n2)nc2ccccc21`, the figure is -0.0431; as for `COc1ccc(Cn2cnc3c(-c4ccco4)nc(Cl)nc32)cc1`, -0.325.
As for `C[C@]1(COc2ccc(N3CCC(Oc4ccc(OC(F)(F)F)cc4)CC3)cc2)Cn2cc([N+](=O)[O-])nc2O1`, the figure is 0.162; as for `O=C(NCCc1c[nH]c2ccccc12)c1cc2ccccc2oc1=O`, 0.481.
Turning to `CC(C)(C)c1ccc(N[C@@H]2CCCC[C@H]2NC(=O)c2ccco2)cc1`, the log2 fold change growth is 0.519.
As for `CNC1C(OC2C(OC3C(O)C(O)C(N=C(N)N)C(O)C3N=C(N)N)OC(C)C2(O)C=O)OC(CO)C(O)C1O` (stereo not drawn), the figure is -0.00587; as for `CCCCN(CCCC)c1c(C#N)cc(S(=O)(=O)Nc2ccccc2)cc1C#N`, -0.631.
As to `COc1cc(C(F)(F)F)nc2ccc(C)c(N)c12`, the log2 fold change growth was 0.198.
Then `O=C(Nc1nnc(-c2ccc(Cl)s2)o1)c1ccc(Cl)s1`, with 0.518; and `Cc1cc(OCC(=O)Nc2ccc(C(C)C)cc2)n(C)c(=O)c1C#N`, with 0.363.
Regarding `O=C(Nc1nnc(-c2ccc(Cl)cc2)o1)c1cccc(C(F)(F)F)c1`, the log2 fold change growth is -1.36.
As for `CCS(=O)(=O)N(Cc1ccco1)Cc1cc2ccc(C)cc2[nH]c1=O`, the figure is 0.443; as for `Nc1ncc(-c2ccc(C(F)(F)F)nc2)cc1-c1ccc(C(F)(F)F)nc1`, 0.0312; as for `CC(=O)NC[C@@H]1CN(c2ccc(N3CCOCC3)c(F)c2)C(=O)O1`, -0.257.
Then `CCOc1ccc2cc(-c3nn(C(C)(C)C)c(N)c3C(N)=O)cnc2c1`, with -0.647.
For `CC(C)[C@H](NC(=O)Cc1cccc2ccccc12)C(=O)Nc1cccc(C#N)c1`, the log2 fold change growth is 0.334.
As for `COc1ccccc1[C@H](C)NCC(=O)Nc1cc(C(F)(F)F)ccc1Cl`, the log2 fold change growth was 0.142.
As for `C[C@@H](C(=O)Nc1ccc2oc(-c3ccncc3)nc2c1)c1ccccc1`, the figure is 0.0616; as for `CC(C)n1nc(-c2cc3c(Cl)cccc3[nH]2)c2c(N)ncnc21`, -2.56 (active); as for `NS(=O)(=O)c1cccc(-c2ccc3ncc(N4CCOCC4)nc3c2)c1`, -0.363.
As to `COc1ccc(-c2cc(NC(=O)c3ccc(F)cc3Cl)ccc2OC)cc1`, the log2 fold change growth was 0.039.
